Shown are actives, neighbours in structure and some others; about 2.8% of the full set was active somewhere.
IP6K1 inhibitor: Primary qHTS assay for small molecule inhibitors of Inositol hexaphosphate kinase 1 (IP6K1) | Inositol hexakisphosphate kinase 1 (Homo sapiens), Q92551 | IP6K1 kinase, ADP-Glo luminescence, 2 h; active compounds read low | activity change, % (series mostly up to about 58 µM) | 0.81% of 140,000 active; in the data active means activity change below about -25%; further: on the % scale 0 is the no-effect control and ±100 the full control effect
Target sequence (Q92551 whole entry, looked up): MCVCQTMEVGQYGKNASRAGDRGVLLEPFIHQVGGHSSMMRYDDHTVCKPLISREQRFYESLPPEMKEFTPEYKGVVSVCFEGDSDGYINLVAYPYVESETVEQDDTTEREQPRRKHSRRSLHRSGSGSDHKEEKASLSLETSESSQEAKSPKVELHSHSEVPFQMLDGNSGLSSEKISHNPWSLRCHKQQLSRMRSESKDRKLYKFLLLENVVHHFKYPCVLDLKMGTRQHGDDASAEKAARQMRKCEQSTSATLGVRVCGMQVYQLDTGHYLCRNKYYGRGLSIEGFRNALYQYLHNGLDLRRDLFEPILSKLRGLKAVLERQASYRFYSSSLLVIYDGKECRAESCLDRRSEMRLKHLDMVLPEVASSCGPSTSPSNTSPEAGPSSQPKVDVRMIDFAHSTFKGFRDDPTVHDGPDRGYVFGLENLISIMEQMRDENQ
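ADP-Glo luminescence measures ADP made by human IP6K1 during a 2 h RT reaction with ATP/IP6 (mix at 1.3 mM/130 uM); top library doses 57.5 and 19.1 uM final.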
KDM5B inhibitor: Primary screen for KDM5B Histone Demethylases FDH-coupled qHTS | KDM5B demethylase, FDH-coupled NADH fluorescence (FDH is formaldehyde dehydrogenase) | Potency, µM (series often up to 57.7 µM), hits mostly inhibitors | 2.6% of 220,000 active; active means well fitted inhibition curve with a large enough effect; inconclusive means small, poorly fitted or top-dose-only effect; inactive means no such curve, though single readings can be large or run the other way; further: potency means the concentration at half of the fitted maximal effect; 0% is about no effect; nearly all actives have a fitted effect of over 70% in size
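KDM5BΔAP (200 nM final) in 50 mM HEPES pH 7.5, 0.01% Tween-20 was preincubated 10 min at RT with compound over a concentration range. Substrate mix (H3K4me3 12.5 µM, α-KG 25 µM, Fe²⁺, ascorbate, NAD⁺, FDH) was added, and NADH fluorescence change over 30 min gave dose-response curves.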
Numbers without * were called inactive; i = inactive; ? = inconclusive; nt = not tested or not shown.

SMILES	IP6K1 inhibitor	KDM5B inhibitor
Cc1cccc(CC(=O)N2CCC(Nc3cccn4ncnc34)CC2)c1	11.2	?
Cc1c(NCc2nc(-c3cccs3)no2)cccc1-n1cnnn1	nt	i
O=C(CC1CCCC1)N1CCC2(CC1)CC(N(Cc1ccccc1)C1CC1)CCO2 (stereo not drawn)	-20.6	i
CCOc1ccc(CC(=O)NC2CCN(c3cc(-c4ccc(F)cc4)[nH]n3)C2)cc1OCC (stereo not drawn)	0.9	8.91µM*
Cc1ccc(F)cc1NC(=O)NCCc1coc(-c2ccccc2)n1	nt	i
Cc1cccc(CS(=O)(=O)CC2Nc3ccc(C(=O)NCc4ccccc4)cc3NC2=O)c1 (stereo not drawn)	14.2	?
O=C(c1cccnc1)N1CCCC2(CN[S+](=O)([O-])c3cccnc3N2)C1 (stereo not drawn)	-2.0	nt
CC(C)c1ccc(Nc2c(-c3ccc(N(C)C)cc3)nc3cnccn23)cc1	5.2	i
Fc1ccccc1-c1cc2c(cn1)CN(Cc1ccncc1)CCN2	1.5	?
Cc1cncc(-c2ccccc2OCCN(C)C)c1	11.9	i
CC(=O)N1CCN(c2cc(-c3noc([C@@H]4CCCN4Cc4ccccc4C)n3)ccn2)CC1	-8.4	20µM*
O=C(NC1CCCc2c1[nH]c1ccccc21)c1cn(C2CC2)c(=O)c2ccccc12 (stereo not drawn)	-5.9	?
Cc1noc(C)c1-c1cc2cc(CO)oc2c(-c2ccc(F)c(Cl)c2)n1	-6.0	31.6µM*
CN(C)C[C@@H]1CN(C)C[C@H]1NC(=O)CCCc1ccccc1	-9.1	?
Cc1cccc(C)c1-c1nc(C(=O)N2CCCC2)n2ccccc12	10.8	39.8µM*
Cc1ccccc1CC(=O)NCc1nnc2ccc(-c3ccccc3)nn12	2.4	31.6µM*
Cc1c(CNC(=O)c2ccc3nc(-c4ccc(F)cc4)cn3c2)cnn1C	20.6	28.2µM*
NC(=O)/C(=C/c1ccc(O)cc1)NC(=O)c1ccco1	nt	i
Fc1ccccc1NC(=S)NC1CC1	nt	i
CCC(C)NC(=O)c1ccc(-c2ccc(N3CCSCC3)nc2)cc1 (stereo not drawn)	0.6	?
Cc1ccc(C)c(N=C/C(C(=O)C(F)(F)F)=C(\O)c2cccs2)c1	nt	i
COC(=O)Cn1c(Br)nc2c1c(=O)n(C)c(=O)n2C	nt	i
COC(=O)c1ccccc1OS(=O)(=O)c1ccc2c(c1)CCCC2	nt	i
COc1ccc(-c2nc(N)nc(C)c2-c2ccc(OC)c(OC)c2)c(O)c1	nt	i
Cc1nc2ccc(Cl)cc2cc1C(=O)N(C)CCOc1ccc(F)cc1	nt	i
SMILES	IP6K1 inhibitor	KDM5B inhibitor
CCN(c1ccccc1)c1nc2c(c(=O)[nH]c(=O)n2C)n1CC(=O)O	nt	i
COc1ccc(OCCN2CCN(C(=O)c3ccc(OC)c(OC)c3)CC2)cc1	nt	i
COc1ccc(-c2noc(-c3nc(Cc4ccccc4)no3)n2)cc1OC	6.9	28.2µM*
COCCn1ccc2c(C3=CCOCC3)nc(-c3cccc(CO)c3)cc21	2.5	39.8µM*
N#Cc1ccc(CN2CCC3(CC2)CNC(=O)c2ccccc2O3)cc1	-1.7	i
O=C(NCc1ccccc1Cl)c1ccc2oc(-c3cccnc3)nc2c1	-2.2	nt
COCCN1Cc2ccc(NCC(C)C)nc2C(C)(C(=O)NC2CCC2)C1 (stereo not drawn)	3.6	?
Cn1cc(CN2CCCC23CCN(c2ccc(C(F)(F)F)cn2)CC3)cc1C#N	13.2	28.2µM*
C=C(C)Cn1c(N2CCN(Cc3ccccc3)CC2)nc2c1c(=O)[nH]c(=O)n2C	nt	i
C[C@@H]1C(=O)O[C@H]2[C@H]1CC[C@@]1(C)Cc3sc(NC(=O)c4ccncc4)nc3[C@@H](C)[C@H]21	-11.0	?
CN(C)CCN(C)C(=O)c1ccc(-c2ncc3cnc(-c4cccc(F)c4)cn23)cc1	2.0	39.8µM*
Cc1nn(-c2ccccc2)nc1C(=O)N[C@H](C)c1onc(-c2cccnc2)c1C(=O)O	28.7	25.1µM*
COc1ccnc(N2CC[C@H](c3nnc(-c4ccc(C)cc4)o3)C2)n1	2.9	?
O=C(CC[C@@H]1CNC(=O)[C@@H]2C[C@H](NCc3ccccn3)CN12)NCc1ccc(F)cc1	-13.6	?
Cn1nc(C(=O)NC2CCCC2)c(Cl)c1C(F)(F)F	nt	i
COc1cccc(CNC(=O)c2ccc3nnc(-c4ccc(F)cc4)n3c2)c1	8.5	nt
CC(Cc1ccncc1)Nc1nccc(-c2cnn(-c3ccccc3)c2)n1 (stereo not drawn)	0.2	31.6µM*
O=S(=O)(c1cccnc1)N1CCc2onc(-c3cccc4ccccc34)c2C1	6.7	31.6µM*
O=C(NCCn1ccn2nc(-c3ccc(F)cc3)cc2c1=O)c1ccc(F)cc1	4.1	?
O=C(CCN1c2ccccc2Sc2ccccc21)N1CCCC(c2nc(C3CCOCC3)no2)C1 (stereo not drawn)	24.2	25.1µM*
CN1CCCC2(C1)CN(Cc1cccnc1)c1ccc(C(=O)Nc3ccc(F)cc3)cc12 (stereo not drawn)	-3.6	i
COc1cc(-c2onc(C)c2C(=O)NCc2ccc(F)cc2F)cc(OC)c1OC	16.7	i
Cc1nc(-c2cc3ccc(OC(=O)CC(C)C)cc3oc2=O)cs1	nt	i
O=C1CCCC2=C1C(c1cccc(F)c1)C1=C(CCCC1=O)O2	nt	i
COc1ccc(-c2cc(-c3c(C)noc3C)c3cncn3c2)cc1OC	-19.5	?
SMILES	IP6K1 inhibitor	KDM5B inhibitor
CCc1cccc(C)c1NC(=O)CC(C)(C(=O)O)c1ccccc1 (stereo not drawn)	nt	i
COc1ccc(-c2cc(N3CCCN(C(=O)c4cccc5[nH]ccc45)CC3)n[nH]2)cc1	12.5	28.2µM*
N#Cc1ccc(C(=O)Nc2cccc(-c3nnc4n3CCCC4)c2)cc1	11.5	?
O=C(NC1CCOCC1)c1ccc2c(c1)C1(CCN(CC3CC3)C1)CN2Cc1ccccc1 (stereo not drawn)	11.2	28.2µM*
CCN(C(=O)Cn1cccc1-c1nc(-c2ccc(OC)c(F)c2)no1)c1cccc(C)c1	10.2	28.2µM*
Fc1ccc(-c2noc([C@@H]3Cc4nc[nH]c4CN3Cc3cccs3)n2)cc1Cl	16.9	i
CC(=O)Nc1cccc(NC(=O)CCc2ncc(-c3ccc(Cl)cc3)o2)c1	nt	i
c1ccc2oc(CN3Cc4[nH]cnc4C[C@H]3c3nc(-c4ccc5c(c4)OCO5)no3)cc2c1	12.8	35.5µM*
CCOC(=O)c1cc(-c2ccncc2)nc2ccccc12	nt	i
O=C(COc1ccccc1)N1CCC2(CC1)CN(c1ncccn1)CC2CO (stereo not drawn)	6.2	22.4µM*
Cc1cc(CNC(=O)C(C)Cn2nc(C)nc2C)c2[nH]c(-c3ccccc3)c(C)c2c1 (stereo not drawn)	13.4	i
Cc1oc(-c2ccccc2)nc1CC(=O)Nc1ccc(Cl)cc1Cl	nt	i
O=C(N[C@H](c1cccs1)C1CC(O)C1)c1cccc(-n2cccn2)c1 (stereo partly drawn)	-14.2	i
COc1cc(C(=O)Nc2nc3c(s2)C[C@]2(C)CC[C@@H]4[C@H](OC(=O)[C@H]4C)[C@H]2[C@@H]3C)cc(OC)c1OC	-4.6	28.2µM*
C[C@@H](NC(=O)C[C@@H]1c2nc(-c3cccnc3)sc2C[C@@H]2[C@](C)(CO)[C@H](O)CC[C@]21C)c1ccccc1	-4.4	31.6µM*
CCN(Cc1ccc(S(=O)(=O)N(C)C)o1)c1ccccc1	nt	i
O=C(c1ccccn1)N1CCCC2(C1)Nc1cccnc1NC2=NC1CCCC1 (stereo not drawn)	0.0	?
Cc1cn2nc(C(=O)NCc3ccc4c(c3)OCO4)cc2c(N2CCCC2)n1	-1.3	25.1µM*
O=C1NCc2ccccc2CC12CCN(Cc1ccc(-c3ccccc3)cc1)C2 (stereo not drawn)	-10.2	?

Compound activity deposited in PubChem by National Center for Advancing Translational Sciences (NCATS).
